D1 potentiator: potentiators of human D1 dopamine receptor | HEK293 TREx D1 cells, calcium flux, dopamine EC20 potentiation | potentiation, % at 10 µM | 0.036% of 360,000 active | AID 504651; in the data active = potentiation above about 30%
Target sequence (P21728 whole entry, looked up): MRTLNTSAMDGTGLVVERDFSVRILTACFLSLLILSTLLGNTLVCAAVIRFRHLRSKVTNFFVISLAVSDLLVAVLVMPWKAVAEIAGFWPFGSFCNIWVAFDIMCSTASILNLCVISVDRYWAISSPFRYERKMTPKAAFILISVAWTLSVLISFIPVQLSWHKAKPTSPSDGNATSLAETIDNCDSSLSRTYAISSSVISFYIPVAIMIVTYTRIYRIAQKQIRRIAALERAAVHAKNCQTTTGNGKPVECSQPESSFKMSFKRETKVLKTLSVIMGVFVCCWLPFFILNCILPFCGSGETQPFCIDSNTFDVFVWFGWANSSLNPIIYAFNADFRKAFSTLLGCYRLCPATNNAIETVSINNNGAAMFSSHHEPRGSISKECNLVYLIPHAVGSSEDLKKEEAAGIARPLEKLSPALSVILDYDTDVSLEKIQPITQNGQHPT
D3 antag: D3 dopamine receptor (human) antagonism; P35462; D3R cells, DiscoveRx beta-arrestin luminescence, antagonist mode; hits give low values; max response, negative = inhibition, %; 2.5% of 360,000 active; in the data active = max response below about -50%; inconclusive = no clear call, values can overlap the other calls
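Cells expressing the human receptor were seeded at 1500 cells/well, incubated overnight at 37 degrees C in 5% CO2, then exposed to library compounds with dopamine controls for 90 minutes at 37 degrees C before luminescent detection.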
D3 ag: agonists of human D3 dopamine receptor; P35462; max activation, %; AID 652048; 0.58% of 410,000 active; D3R DiscoveRx beta-arrestin cells, luminescence, 90 min; in the data active = max activation above about 30%
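Agonist mode: compounds and dopamine controls were applied to plated cells for 90 min at 37 degrees C after an overnight attachment at 1500 cells/well. Luminescent read-out followed 30 - 60 minutes at room temperature with DiscoveRx detection reagent.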
D1 antagonist: antagonists of human D1 dopamine receptor | P21728 | HEK293 TREx D1 cells, calcium flux, dopamine EC80; hits give low values | activity change, negative = inhibition, % at 10 µM | 3.2% of 360,000 active; in the data active = activity change below about -30%
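After overnight tetracycline induction at 30 C, force-coupled D1 HEK293 cells took up a no-wash calcium dye at room temperature. Compounds were added and monitored 180 s, and the response to EC80 dopamine was then recorded.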
ERG Ets-DNA blk: inhibitors of human ERG Ets domain-DNA interaction; P11308; fluorescence polarization, His-ERG Ets domain / labelled DNA; Potency, µM (doses to about 76.9 µM), actives largely listed as inhibitors; 0.028% of 370,000 active; AID 624246; active = well fitted inhibition curve with a large enough effect in the polarisation, with a control signal flat; inconclusive = small, poorly fitted or top-dose-only effect, or effect the other way, or a change in a side signal; inactive = no such curve, though single readings can be large or run the other way; the % refers to the polarisation;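 also: polarization taken with two DNA probes labelled with fluorescein and Texas red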
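His-tagged ERG Ets domain (1 uM in the protein solution; 300mM KCl, 50mM Tris-HCl, 1mM EDTA, 1mM DTT, pH 7.5) received compound, then a probe mix of 5 nM fluorescein-DNA and 100nM Texas-615-DNA. Fluorescence polarization was read for both dyes.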
D1 agonist: human D1 receptor agonism | P21728 | HEK293 T-REx D1 cells, calcium flux, agonist mode | activation, % at 2 µM | 1% of 360,000 active | AID 504660; in the data active = activation above about 30%
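Agonism was scored from calcium flux recorded over 180 s (1 read/s) after pintool compound addition, following a 10-cycle baseline. Cells were inducible force-coupled HEK293 TREx D1, plated overnight at 30 C and loaded with no-wash calcium dye.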
Numbers stand for hits; n = inactive; u = inconclusive; x = not tested or not shown. Shown are actives, neighbours in structure and some others; about 6.1% of the full set was active somewhere.

SMILES	D1 potentiator	D3 antag	D3 ag	D1 antagonist	ERG Ets-DNA blk	D1 agonist
COc1ccc(CN2CCN(C(=O)Cc3ccccc3)CC2)c(OC)c1	n	n	n	n	n	n
COc1ccc(CN2CCN(Cc3ccccc3)CC2)c(OC)c1	n	-112.7	n	n	n	n
Cc1ccc2c(c1)C(Cc1nc3ccccc3c(=O)n1-c1ccc(Br)cc1)C(=O)N2 (stereo unspecified)	n	x	n	n	n	n
Nc1cc(Cl)c2nonc2c1[N+](=O)[O-]	n	-58	n	-32	n	n
COc1ccc(-n2nnnc2C(c2ccccc2OC(F)(F)F)N2CCC(n3c(=O)[nH]c4ccccc43)CC2)cc1 (stereo unspecified)	x	n	n	x	x	x
Cc1ccc(O)c(C(=O)c2cc(C(=O)NCc3ccccc3)c(=O)n(Cc3ccccc3)c2)c1	n	-69	n	n	n	n
CN1CCN(c2ccc([N+](=O)[O-])c(NCC3CCCO3)c2)CC1 (stereo unspecified)	n	n	44.2	n	x	n
Cc1cc(C)cc(N2C(=O)NC(=O)/C(=C\c3cccn3-c3ccccc3)C2=O)c1	n	u	n	n	n	n
COc1cccc(N2CCN(Cc3cccc(Cl)c3)CC2)c1	n	-73.9	n	n	n	n
COC(=O)C1=C(c2ccc(-c3ccccc3)c(F)c2)C[C@@H]2CC[C@H]1N2C(=O)NC1CCCCC1	n	n	n	x	n	n
O=C(CN1CC(c2ccccc2)CC1=O)Nc1ccccc1 (stereo unspecified)	n	n	n	n	n	n
CCn1c(=N)n(Cc2ccccc2F)c2ccccc21	n	n	n	n	n	n
Cc1sc2ccccc2c1CC1=NCCN1	n	n	n	-47	n	n
C=CCn1c(O)c(C(C)=NCCN2CCN(C(=S)NC)CC2)c(=O)[nH]c1=O	n	n	n	n	n	n
CC1=NCCc2c1[nH]c1cc(O)ccc21	n	n	n	n	n	405
COCCCNC(=O)Cn1cc(/C=C2\C(=O)NC(=O)N(c3ccccc3F)C2=O)c2ccccc21	n	n	n	n	n	32
Fc1ccccc1CN1CCN(c2ccc(Cl)cc2)CC1	n	u	n	n	n	n
Cc1cc(O)c(CN2CC=C(c3ccccc3)CC2)cc1C(C)C	n	-72.7	n	n	n	n
COC1=CC=C2[C@H]3Cc4ccc(OC)c5c4[C@@]2(CCN3C)[C@H]1O5	n	-66	n	n	n	n
O=[As](O)(O)c1ccc(N=Nc2ccc(O)cc2)cc1	n	-99	n	n	n	n
ClC(Cl)=C(c1ccc(Cl)cc1)c1ccc(Cl)cc1	n	u	n	n	n	n
COc1ccc2c(c1O)[C@]13CCN(C)[C@H](C2)[C@@H]1CCC(=O)C3	n	n	n	n	n	n
c1ccc2c(CN3CCN(C4CCCCC4)CC3)c[nH]c2c1	n	-67	n	n	n	n
Nc1ccc(CC2=NCCN2)cc1	x	n	n	x	n	x
CCN(CC)C(=O)[C@@H]1C=C2c3cccc4[nH]cc(c34)C[C@H]2N(C)C1	x	x	51.4	x	x	x
SMILES	D1 potentiator	D3 antag	D3 ag	D1 antagonist	ERG Ets-DNA blk	D1 agonist
CC(C)N1CCOC(c2ccc(O)c(O)c2)C1 (stereo unspecified)	x	n	95	x	x	x
C[C@@H]1O[C@@H](O[C@@H]2C=C3CC[C@@H]4C(CC[C@]5(C)[C@@H](c6ccc(=O)oc6)CC[C@]45O)[C@@]3(C)CC2)[C@H](O)[C@H](O)[C@H]1O (stereo partly specified)	n	n	36	n	n	n
CSc1ncc(CN2CCCC(C(=O)c3sccc3C)C2)cn1 (stereo unspecified)	n	n	n	n	n	n
CC1OC(C[N+](C)(C)C)CC1O (stereo unspecified)	n	n	n	n	n	n
Cc1ccc(CN2CCCC(C(=O)c3sccc3C)C2)o1 (stereo unspecified)	n	-52	n	n	n	n
COc1cccc(-n2c(/C=C/c3ccccn3)nc3ccccc3c2=O)c1	n	n	n	n	n	n
COC(=O)[C@@]1(Cc2ccc(F)cc2)[C@H]2c3cc(C(=O)N(C)C)[nH]c3C[C@H]2CN1C(=O)c1ccccc1	n	n	n	-33	n	n
CN(C(=O)c1ccco1)C1(c2ccccc2Cl)CCCCC1=O (stereo unspecified)	n	-52.6	n	n	n	n
COCCCN1CCN(c2nnc3n2-c2sc(Br)cc2C(c2ccccc2Cl)=NC3)CC1	n	-57	n	n	n	n
C/C1=C\[C@@H](C)C/C=C/[C@H]2[C@@H]3O[C@]3(C)[C@@H](C)[C@H]3[C@H](Cc4c[nH]c5ccccc45)NC(=O)[C@]32C(=O)/C=C/C(=O)[C@@H]1O	n	-51	n	n	n	n
CC(C)[C@@]1(NC(=O)[C@@H]2C[C@@H]3c4cccc5[nH]cc(c45)C[C@H]3N(C)C2)O[C@@]2(O)[C@@H]3CCCN3C(=O)[C@H](Cc3ccccc3)N2C1=O	n	-96	n	-68	n	n
Oc1ccc(-[n+]2c(-c3ccccc3)cc(-c3ccccc3)cc2-c2ccccc2)cc1	n	n	n	n	n	n
O=C(c1cc(C(=O)NCc2ccccc2)c(=O)n(Cc2ccccc2)c1)c1cc(Br)ccc1O	n	n	n	n	x	n
Fc1cccc(CN2CCN(c3ccc(Cl)cc3)CC2)c1	n	-71.5	n	n	n	n
CCOC(=O)C(O)(c1ccc(NC(=S)NC(=O)c2ccc(Cl)cc2Cl)c(C)c1)C(F)(F)F (stereo unspecified)	n	n	n	-35	n	54
Cc1ccsc1C(=O)C1CCCN(Cc2cnc(N3CCCC3)s2)C1 (stereo unspecified)	n	-79	n	n	n	n
Fc1ccc(NC2=NCCS2)cc1Cl	n	n	n	n	n	n
O=c1[nH]c(O)c(C=Nc2ccccc2[N+](=O)[O-])c(=O)[nH]1	n	x	x	-47	x	n
CC(=O)c1cn(Cc2ccccc2C#N)c2ccccc12	n	n	n	-34.1	n	n
COc1ccc(NC(=O)CN2C3CCC2CC(O)(c2cccnc2)C3)cc1OC (stereo unspecified)	n	n	n	n	n	n
CCN1/C(=C\C=C\C2=[N+](CC)c3ccccc3C2(C)C)C(C)(C)c2ccccc21	n	-96	n	n	n	204
